Reference: PubChem BioAssay (Tox21)
Inconclusive results are not listed. The source made the active and inactive calls. Calls follow the shape of the dose curve; as a rule, active = well fitted inhibition curve with a large enough effect in the signal ratio in the repeat runs (not every such curve was filed as active); inconclusive = weak or mixed curves, or effect the other way; inactive = no such curve, though single readings can be large or run the other way; the % refers to the signal ratio.

What follows are compounds tested against Vitamin D3 receptor (Homo sapiens) (UniProt P11473) (assay: qHTS assay to identify small molecule antagonists of the vitamin D receptor (VDR) signaling pathway (AID 743223)). Settings: VDR-UAS-bla HEK293T, beta-lactamase FRET ratio, 16 h; series mostly up to 61 µM.
From the text: U.S. Tox21 Program National Center for Advancing Translational Sciences [NCATS] NIH Chemical Genomics Center [NCGC] U.S. Environmental Protection Agency [EPA] National Institutes of Environmental Health Sciences [NIEHS] National Toxicology Program [NTP] U.S. Food and Drug Administration [FDA] Tox21 Assay Overview: The vitamin D receptor (VDR), a member of nuclear hormone receptor superfamily, plays a critical role in calcium homeostasis and bone metabolism. It is also involved in cell differentiation and growth, and thrombogenicity.
Tox21 Assay Protocol Summary: VDR-bla cells were dispensed at 2,000 cells/5 uL of assay medium per well into black wall/clear-bottom 1536-well plates using a Multidrop Combi (Thermo Fisher Scientific, Waltham, MA) dispenser. After the assay plates were incubated at a 37C and 5% CO2 for 4 h, 23 nL of compounds dissolved in DMSO, positive controls or DMSO only was transferred to the assay plate by a Pintool station (Kalypsys, San Diego, CA), followed by addition of 1 uL of 1alpha, 25-Dihydroxy Vitamin D3 (3 nM, final concentration in the wells) using a Bioraptr Flying Reagent Dispenser (FRD) workstation (Beckman Coulter, Indianapolis, IN). The plates were incubated at 37C and 5% CO2 for 16 h, and then 1 uL of LiveBLAzerTM B/G FRET substrate was added using a Bioraptr FRD. The plates were incubated at room temperature for 2 h and fluorescence intensity was measured by an Envision plate reader (PerkinElmer, Shelton, CT).
% is scaled to controls: 0 for no effect and ±100 for the full control effect.

Vitamin D3 receptor (Homo sapiens), sequence (P11473 whole entry, looked up): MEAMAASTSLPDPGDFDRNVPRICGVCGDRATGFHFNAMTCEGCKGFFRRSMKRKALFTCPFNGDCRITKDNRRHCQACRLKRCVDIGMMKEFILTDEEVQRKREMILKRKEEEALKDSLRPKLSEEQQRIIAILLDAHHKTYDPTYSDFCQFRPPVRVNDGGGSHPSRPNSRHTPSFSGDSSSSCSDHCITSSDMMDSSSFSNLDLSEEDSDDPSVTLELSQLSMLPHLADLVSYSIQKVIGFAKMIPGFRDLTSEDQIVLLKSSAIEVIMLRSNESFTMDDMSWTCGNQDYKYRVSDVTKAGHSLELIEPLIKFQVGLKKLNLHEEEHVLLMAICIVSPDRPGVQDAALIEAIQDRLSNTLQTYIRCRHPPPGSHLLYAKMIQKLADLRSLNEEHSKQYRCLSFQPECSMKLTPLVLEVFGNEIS

Row | Structure (SMILES) | outcome | activity change, negative = inhibition
1 | CN1CCCN=C1/C=C/c1cccs1 | inactive | 
2 | CCCCCCCC/C=C\CCCCCCCC(=O)OC | inactive | 
3 | Cc1ccc(Nc2nccc(N(C)c3ccc4c(C)n(C)nc4c3)n2)cc1S(N)(=O)=O | inactive | 
4 | C/C(=N/NC(=O)c1ccncc1)C(=O)O | inactive | 
5 | CC1=C(/C=C/C(C)=C\C=C\C(C)=C\C(=O)O)C(C)(C)CCC1 | inactive | 
6 | O=C(O)c1ccccc1NCCc1ccccc1 | inactive | 
7 | c1cnc2c(n1)CCCC2 | inactive | 
8 | NC(=O)N(O)[C@@H]1COc2cc(OCc3ccccc3)ccc21 | inactive | 
9 | CC1=CC(=O)CC(C)(C)C1(O)/C=C/C(C)=C\C(=O)O (stereo not given) | inactive | 
10 | COc1cc2c(cc1OC)-c1cc(=Nc3c(C)cc(C)cc3C)n(C)c(=O)n1CC2 | inactive | 
11 | CCn1cc(C(=O)O)c(=O)c2cc(F)c(N3CCNCC3)nc21 | inactive | 
12 | NC(=O)Cn1c(=O)cc(CCN2CCN(c3nccc4sccc34)CC2)c2ccc(F)cc21 | inactive | 
13 | O=S(=O)(c1ccccc1)c1ccc(Cl)cc1 | inactive | 
14 | CCOC(=O)N1CCC(n2c(=O)[nH]c3cc(Cl)ccc32)CC1 | inactive | 
15 | CN1C(=O)CC(C)(c2ccccc2)C1=O (stereo not given) | inactive | 
16 | COC(=O)CC(=O)C(C)(C)C | inactive | 
17 | O=Cc1c(Cl)cccc1Cl | inactive | 
18 | O=C(Nc1ccc([N+](=O)[O-])cc1)Nc1ccc([N+](=O)[O-])cc1 | inactive | 
19 | Cn1c(=O)c2c(ncn2CC(=O)O)n(C)c1=O | inactive | 
20 | CCOCCn1c(C2CCN(CCc3ccc(C(C)(C)C(=O)O)cc3)CC2)nc2ccccc21 | inactive | 

Row | Structure (SMILES) | outcome | activity change, negative = inhibition
21 | O=C(CCCCCCCCC#CI)Oc1ccccc1 | inactive | 
22 | O=C(O)c1snc(Cl)c1Cl | inactive | 
23 | COC(=O)c1cc(S(N)(=O)=O)ccc1OC | inactive | 
24 | c1ccc(COCc2ccccc2)cc1 | inactive | 
25 | CC[C@@H]([C@H](C)O)n1ncn(-c2ccc(N3CCN(c4ccc(OC[C@@H]5CO[C@@](Cn6cncn6)(c6ccc(F)cc6F)C5)cc4)CC3)cc2)c1=O | inactive | 
26 | CCCCCCCCCOC(C)=O | inactive | 
27 | OC(CCCN1CCCCC1)(c1ccccc1)c1ccccc1 | inactive | 
28 | O=C(O)Cc1ccc(-c2ccccc2)cc1 | inactive | 
29 | O=C(OCCOCCO)c1ccccc1Nc1cccc(C(F)(F)F)c1 | inactive | 
30 | COCCOC | inactive | 
31 | CC1CC(O)CC(C)(C)C1 (stereo not given) | inactive | 
32 | C=CC(C)(O)CCCC(C)CCCC(C)CCCC(C)C (stereo not given) | inactive | 
33 | O=C1NCCN1 | inactive | 
34 | Cc1cc(C(=C2C=CC(=Nc3ccc(S(=O)(=O)O)cc3S(=O)(=O)O)C=C2)c2ccc(Nc3ccc(S(=O)(=O)O)cc3)cc2)ccc1N | inactive | 
35 | Cc1ccc(/C=N/n2c(-c3ccccc3)csc2=S)cc1 | inactive | 
36 | [O]=[Bi] |  | 5.58% [at 6.95 µM] (inactive)
37 | CCOC(=O)[C@@H](C)Oc1ccc(Oc2nc3ccc(Cl)cc3o2)cc1 | inactive | 
38 | CCOC(=O)/C=C/C(=O)O | inactive | 
39 | O=S1OCCO1 | inactive | 
40 | CC1=CC(O)CC(C)(C)C1 (stereo not given) | inactive | 
